The panel holds about 83,000 compounds, 20% with a hit somewhere; the sample as a whole holds those more often.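 Testing used 96-well plates and a 48-hour single-concentration exposure. Example: -40 means 40% of the starting cells died.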 A number with no mark means an inactive call. Active and inactive are the calls of the source. The calls were made as follows: active = growth percent below 10; inactive = the rest.

Holding throughout (assay): NCI-60 one-dose screen, 48 h (100 = growth as untreated, 0 = no growth, -100 = all killed)
The test system of experiment [1] is SK-MEL-2 melanoma. The settings on record: 10 µM unless noted.
For experiment [2], the system named is EKVX NSCLC. The settings on record: 10 µM unless noted.
Experiment [3] deals with SN12C renal. The settings on record: 10 µM unless noted.
Experiment [4] has as its system UO-31 renal. Particulars: 10 µM unless noted.
Experiment [5] concerns TK-10 renal. Particulars: 10 µM unless noted.
Experiment [6] relates to ACHN renal. The settings on record: 10 µM unless noted.
For experiment [7], the system named is CAKI-1 renal. Particulars: 10 µM unless noted.
Experiment [8] concerns A498 renal. Particulars: 10 µM unless noted.
Experiment [9] concerns CCRF-CEM leukemia. The settings on record: 10 µM unless noted.
The test system of experiment [10] is MOLT-4 leukemia. The settings on record: 10 µM unless noted.
The subject of experiment [11] is SR leukemia. Particulars: 10 µM unless noted.
Experiment [12] concerns RPMI-8226 leukemia. The settings on record: 10 µM unless noted.
Experiment [13] relates to OVCAR-8 ovarian. Particulars: 10 µM unless noted.
The test system of experiment [14] is OVCAR-5 ovarian. The settings on record: 10 µM unless noted.
Experiment [15] has as its system OVCAR-4 ovarian. The settings on record: 10 µM.
Experiment [16] concerns SK-OV-3 ovarian. The settings on record: 10 µM unless noted.
Experiment [17] has as its system IGROV1 ovarian. The settings on record: 10 µM unless noted.
Experiment [18] concerns OVCAR-3 ovarian. The settings on record: 10 µM unless noted.
The subject of experiment [19] is NCI/ADR-RES ovarian. The settings on record: 10 µM unless noted.
The subject of experiment [20] is HS 578T breast. Particulars: 10 µM unless noted.

As to `CCOC(=O)C1=C(C(=O)c2ccc(Br)cc2)C(c2ccc(Br)cc2)NC(=S)N1` (centres undefined), the growth was 110% in experiment [1]; 104% in [2]; 98.3% in experiment [3]; 76.8% in experiment [4]; 130% in [5]; 97.6% in experiment [6]. The growth in experiment [7] is 86%; in experiment [8], 90.6%; in [9], 114%; in experiment [10], 114%; in experiment [11] it was 108%; in [12], 111%. Moreover, the growth in [13] was 97.8%; in experiment [14] it was 108%; in experiment [15] it was 107%; in [16] it was 110%; in experiment [17] it was 92%; in [18], 105%. Moreover, the growth in experiment [19] was 103%.
As to `CCN(CC)CCCC(C)Nc1ccnc2cc(Cl)c(SCc3ccccc3)cc12` (centres undefined), the growth is -71.1% (active) in experiment [1]; 3.57% (active) in experiment [2]; 20.4% in experiment [3]; -84.1% (active) in experiment [4]; -30.8% (active) in [5]; -89.2% (active) in experiment [6]. Also, the growth was -62.2% (active) in [7]; -90.1% (active) in experiment [8]; -25.9% (active) in experiment [9]; -29.3% (active) in experiment [10]; -42.6% (active) in experiment [11]; -36.6% (active) in [12]. In addition, the growth in [13] is -9.3% (active); in experiment [14], -13.7% (active); in experiment [15] it was 7.81% (active); in experiment [16], -43.1% (active); in experiment [17], -26.7% (active); in experiment [18], -28.5% (active). In addition, in [19], the growth is -18.3% (active).
As for `COc1cc(C)cc2oc3oc(=N)c(C(=O)c4ccccc4)cc3c(=O)c12`, the growth in experiment [1] is 114%; in [2], 106%; in [3], 101%; in [4], 79.3%; in experiment [5], 105%; in [6], 95.5%. The growth is 91.6% in experiment [7]; 90.3% in [8]; 118% in [9]; 98.1% in [10]; 94.5% in experiment [11]; 116% in experiment [12]. Moreover, the growth in [13] is 105%; in experiment [14], 95.2%; in [15], 105%; in [16], 120%; in experiment [17], 93.9%; in experiment [18] it was 101%. For the same compound, the growth in experiment [19] was 106%.
For the compound `CC/C=C(\C)C(CCC)(CN=O)C(=O)OCC` (centres undefined), the growth in experiment [1] is 106%; in experiment [2], 112%; in experiment [3] it was 108%; in [4] it was 90.4%; in experiment [5] it was 103%; in [6], 110%. Also, the growth in [7] was 104%; in experiment [8], 114%; in experiment [9], 101%; in experiment [10], 90.1%; in experiment [11], 87.6%; in [12], 96.3%. The growth in experiment [13] is 105%; in experiment [14] it was 113%; in [15] it was 110%; in experiment [16], 99.9%; in [17] it was 118%; in experiment [18], 127%. The growth in experiment [19] is 108%.
As to `CCCCN(CCCC)CC(O)c1ccc(OCc2ccccc2)c2ccccc12` (centres undefined), the growth in experiment [1] was 99.4%; in experiment [2], 75.5%; in experiment [3], 94.6%; in [4] it was 28.9%; in experiment [5] it was 78.2%; in experiment [6], 71.7%. The growth in experiment [7] is 26.3%; in experiment [8] it was 97.2%; in [9], 72.7%; in experiment [10], 15.8%; in experiment [11], 9.33% (active); in experiment [12], 77.3%. The growth is 89.6% in experiment [13]; 98.4% in experiment [14]; 93.3% in experiment [15]; 92.4% in experiment [16]; 61.8% in experiment [17]; 69.2% in experiment [18]. Moreover, in experiment [19], the growth is 77.7%.
Consider `COc1cc(C)cc2oc3oc(=O)c(C(=O)c4cc5cc(Br)ccc5o4)cc3c(=O)c12`, for which the growth in [1] is 114%; in [2] it was 100%; in experiment [3] it was 97.6%; in [4] it was 72.7%; in experiment [5], 121%; in experiment [6], 95.8%. Moreover, the growth in [7] is 91.8%; in experiment [8] it was 92.2%; in [9], 120%; in experiment [10] it was 106%; in [11], 102%; in experiment [12], 120%. In addition, the growth in [13] is 104%; in experiment [14], 98.9%; in experiment [15], 110%; in experiment [16] it was 114%; in experiment [17] it was 92.8%; in experiment [18], 107%. Further, the growth in [19] was 110%.
On to `O=C1/C(=C/c2cccc(OCc3ccccc3)c2)Oc2cc(OCCN3CCCCC3)ccc21`, for which the growth was 134% in [1]; 87.6% in experiment [2]; 81.9% in experiment [3]; 65.1% in experiment [4]; 118% in experiment [5]; 97.6% in [6]. The growth is 84.4% in experiment [7]; 81.7% in experiment [8]; 53.8% in experiment [9]; 82.4% in [10]; -20.5% (active) in experiment [11]; 20.8% in experiment [12]. Further, the growth in experiment [13] is 92%; in [14], 81.4%; in experiment [15], 86.2%; in [16], 121%; in experiment [17] it was 71.5%; in experiment [18], 86.3%. In experiment [19], the growth is 82.7%.
As for `O=C1CC(c2ccccc2)Cc2nc3ccc(Cl)cc3cc21` (centres undefined), the growth in [1] is 57.1%; in experiment [2], 30.2%; in experiment [3], 28.3%; in [4] it was 35%; in experiment [5] it was 71.2%; in experiment [6], 30.8%. The growth in experiment [7] is 29.2%; in experiment [8], -17.4% (active); in experiment [9] it was 10.4%; in experiment [10], 11.6%; in [11], 13%; in [12], 29.7%. In addition, the growth in experiment [13] was 22.4%; in experiment [14], 26.4%; in experiment [15], 48.7%; in experiment [16], 47.2%; in [17] it was 16.5%; in experiment [18], -29.1% (active). Moreover, the growth in experiment [19] is 7.96% (active).
`Cc1cc[n+](CCCCCCCCCC[n+]2ccc(C)cc2)cc1`: the growth is 98.4% in experiment [1]; 95.4% in [2]; 63.5% in [3]; 99.8% in experiment [4]; 82.7% in [5]; 105% in experiment [6]. The growth is 96.6% in experiment [7]; 85% in experiment [8]; 99.1% in [9]; 83.5% in experiment [10]; 98.9% in experiment [11]; 102% in experiment [12]. The growth in experiment [13] was 99%; in experiment [14] it was 97.9%; in experiment [15] it was 99.4%; in experiment [16], 97.8%; in [17], 112%; in [18] it was 99.4%. The figures for the growth in experiment [20] and in experiment [19] were 102% and 94.3%, respectively.
`COc1cc2c(cc1OCCCCCOc1ccc(-n3c(C)nc4ccccc4c3=O)cc1)N=C[C@@H]1CCCN1C2=O`: the growth in experiment [1] was -8.38% (active); in experiment [2], -26.5% (active); in experiment [3], 12.7%; in experiment [4], 2.91% (active); in experiment [5], -28.2% (active); in experiment [6] it was 9.23% (active). The growth in experiment [7] is 4.3% (active); in [8] it was -71.9% (active); in experiment [9], -38.3% (active); in [10], -31.2% (active); in [11], -25.4% (active); in experiment [12], -35% (active). Moreover, the growth was 9.85% (active) in experiment [13]; 10.5% in experiment [14]; -27.8% (active) in [15]; -0.258% (active) in experiment [16]; -28.7% (active) in experiment [17]; -15.8% (active) in experiment [18]. The growth in [19] is -14.6% (active).
Regarding `CC(C)CCNCC(C)(C)O`, the growth in [1] is 107%; in experiment [2], 106%; in experiment [3] it was 110%; in [4], 92.3%; in experiment [5], 104%; in [6] it was 107%. Besides, the growth in experiment [7] was 99.1%; in experiment [8], 105%; in experiment [9], 116%; in experiment [10] it was 110%; in [11] it was 97.9%; in experiment [12] it was 120%. In addition, the growth in experiment [13] is 99.4%; in [14], 101%; in [15] it was 115%; in experiment [16], 110%; in experiment [17], 118%; in experiment [18] it was 119%. Besides, the growth in [20] and in experiment [19] was 118% in each case.
Turning to `Nc1nc(N)c2c(n1)NC(c1ccc(F)cc1)C1CCc3ccccc3C1=N2` (centres undefined), the growth was 97.7% in [1]; 45.3% in experiment [2]; 63.1% in [3]; 59.7% in [4]; 36.3% in experiment [5]; 49.7% in experiment [6]. The growth in experiment [7] is 44.8%; in experiment [8] it was 58.1%; in experiment [9] it was 35.9%; in [10], 19.9%; in [11], 9.32% (active); in experiment [12], 42.3%. Further, the growth in [13] is 70.4%; in [14] it was 110%; in [15] it was 36%; in [16], 63.9%; in [17], 83.6%; in experiment [18], 48.2%. Moreover, the growth in experiment [19] was 43.7%.
Consider `O=C1C(Cl)=C(Nc2ccc3cn[nH]c3c2)C(=O)c2ccccc21`, for which the growth in experiment [1] is -28.6% (active); in [2], -64.7% (active); in experiment [3], -42.9% (active); in [4], -97.7% (active); in experiment [5], 19.8%; in experiment [6] it was 41.1%. Further, the growth in experiment [7] was -94.4% (active); in experiment [8], 93%; in [9] it was -43.8% (active); in experiment [10] it was -38.4% (active); in experiment [11], -52% (active); in [12] it was -54.7% (active). The growth in experiment [13] was -58.2% (active); in [14], -37.9% (active); in [15], -98.9% (active); in experiment [16] it was 87.2%; in [17] it was -83.5% (active); in experiment [18], -100% (active). Moreover, in [19], the growth is -67.5% (active).

The values above are taken from PubChem BioAssay (NCI).
